From PubChem BioAssay (NCI)
About 83,000 compounds went through this panel and 20% of them were active in at least one assay; those are over-represented in the sample as a whole.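 Treatment: one concentration, 48 hours, 96-well format. Scoring: percent growth, with anything below 10 considered active.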 Unmarked numbers belong to inactive results. Active and inactive are the calls of the source.

Tests used:
Assay in all cases: NCI-60 one-dose screen, 48 h (100 = growth as untreated, 0 = no growth, -100 = all killed)
[1] = system: HCT-15 colon; details: 10 µM unless noted
[2] = system: HT29 colon; details: 10 µM unless noted
[3] = system: SNB-75 CNS; details: 10 µM unless noted
[4] = system: SNB-19 CNS; details: 10 µM unless noted
[5] = system: U251 CNS; details: 10 µM unless noted
[6] = system: PC-3 prostate; details: 10 µM unless noted
[7] = system: SK-MEL-5 melanoma; details: 10 µM unless noted
[8] = system: LOX IMVI melanoma; details: 10 µM unless noted
[9] = system: SK-MEL-28 melanoma; details: 10 µM unless noted
[10] = system: SK-MEL-2 melanoma; details: 10 µM
[11] = system: EKVX NSCLC; details: 10 µM unless noted
[12] = system: SN12C renal; details: 10 µM unless noted
[13] = system: TK-10 renal; details: 10 µM unless noted
[14] = system: ACHN renal; details: 10 µM unless noted
[15] = system: CAKI-1 renal; details: 10 µM unless noted
[16] = system: CCRF-CEM leukemia; details: 10 µM unless noted
[17] = system: MOLT-4 leukemia; details: 10 µM unless noted
[18] = system: A498 renal; details: 10 µM unless noted
[19] = system: UO-31 renal; details: 10 µM unless noted
[20] = system: UACC-62 melanoma; details: 10 µM unless noted

SMILES	growth [1]	growth [2]	growth [3]	growth [4]	growth [5]	growth [6]	growth [7]	growth [8]	growth [9]	growth [10]	growth [11]	growth [12]	growth [13]	growth [14]	growth [15]	growth [16]	growth [17]	growth [18]	growth [19]	growth [20] [%]
CC1(O)CCC2CC3OC3(C)CCC3OC3(C)C(O)CC1C2(C)C (stereo not drawn)	102%	102%	95.3%	99.3%	98.3%	87.4%	112%	93.7%	112%	103%	87.8%	103%	107%	101%	99.2%	91.5%	106%	–	–	–
CC(=O)OC1Oc2ccccc2-c2oc(=O)c(-c3cc4ccc(N(C)C)cc4oc3=O)cc21 (stereo not drawn)	46.2%	72.4%	71.1%	48.2%	48.3%	34.8%	18.8%	43.2%	103%	46.7%	35.3%	72%	12.2%	47.4%	46.1%	6.68% (active)	-28.3% (active)	14.2%	–	–
Cn1cc(-c2[nH]c3cc(NC(=O)[C@H](N)C4CCCCC4)cc4c3c2C=NNC4=O)cn1	20.1%	-11.1% (active)	-70.2% (active)	-24.4% (active)	-83.3% (active)	7.2% (active)	-36.6% (active)	-73.4% (active)	-70% (active)	–	33.1%	-11.5% (active)	17.1%	4.51% (active)	9.72% (active)	-29.4% (active)	-36.8% (active)	-43.7% (active)	-13.6% (active)	–
COc1cccc(Nc2ncnn3ccc(CN4CC[C@@H](N)[C@H](O)C4)c23)c1	28.7%	27.1%	-44.6% (active)	43.1%	63.2%	56.3%	76.2%	35.3%	89.7%	–	23.8%	18.9%	-35.3% (active)	2.8% (active)	-13.5% (active)	–	17.6%	-38.1% (active)	-34.3% (active)	–
O=C(NO)c1ccc(Cn2c(=O)n(CCc3ccccc3)c(=O)c3ccccc32)cc1	28.6%	42.3%	54.3%	45.2%	23.8%	20.3%	34.8%	12.9%	13.4%	45.7%	38.8%	38.5%	43.4%	25.8%	27.2%	4.6% (active)	3.88% (active)	12.7%	17.3%	–
N#Cc1c(-c2ccc(Cl)cc2)csc1NC(=O)Nc1cccc(C(F)(F)F)c1	11.7%	13%	29.3%	12.1%	6.02% (active)	11.1%	22.4%	5.9% (active)	14.3%	–	17.3%	–	20.1%	1.09% (active)	27.8%	14.1%	7.5% (active)	13.8%	–	12.5
COc1cc(Nc2ncc(F)c(Nc3ccc4c(n3)NC(=O)C(C)(C)O4)n2)cc(OC)c1OC	53.3%	12.3%	-7.82% (active)	64.6%	48.5%	51.9%	71.8%	9.51% (active)	67.1%	–	52.4%	36.6%	27.2%	5.32% (active)	9.51% (active)	61%	52.4%	-43.9% (active)	2.95% (active)	–
COC(=O)[C@H](Cc1ccc(O)cc1)NC(=O)[C@@H](OC)[C@@H]1Cc2cc3cc(OC4CC(OC5CC(O)C(O)C(C)O5)C(O)C(C)O4)c(C)c(O)c3c(O)c2C(=O)[C@H]1OC1CC(OC2CC(OC3CC(C)(O)C(O)C(C)O3)C(O)C(C)O2)C(O)C(C)O1 (stereo partly drawn)	47.5%	3.68% (active)	-52.5% (active)	8.72% (active)	7.18% (active)	13.4%	-53.3% (active)	-31.2% (active)	-26.6% (active)	–	21.5%	13.3%	23.5%	4.06% (active)	69.5%	11.1%	-1.8% (active)	-63.2% (active)	18.1%	–
CCCCCCCC(=O)SCC/C=C/[C@@H]1CC(=O)NCc2cccc(n2)C2=N[C@@](C)(CS2)C(=O)N[C@@H](C(C)C)C(=O)O1	2.94% (active)	0.997% (active)	31.3%	14.3%	-32.1% (active)	11.5%	-93.9% (active)	-94.3% (active)	1.51% (active)	-1.86% (active)	22.2%	22.6%	-16.1% (active)	-11.8% (active)	-38.8% (active)	30.6%	14.3%	–	-8.17% (active)	–
CCNC(=O)C#Cc1ccc2c(C(=Nc3ccc(CN(C)C)cc3)c3ccccc3)c(O)[nH]c2c1	27.7%	-40% (active)	3.23% (active)	29.5%	22.4%	44.4%	17%	-75.7% (active)	-11.6% (active)	–	49%	36.5%	25.7%	–	32.7%	17.3%	10.9%	-40.3% (active)	8.22% (active)	–
CN[C@@H]1C[C@H]2O[C@@](C)([C@@H]1OC)n1c3ccccc3c3c4c(c5c6ccccc6n2c5c31)C(=O)N[C@H]4O	-16.8% (active)	-16.7% (active)	-98.9% (active)	-34.4% (active)	-85.3% (active)	4.43% (active)	-98.9% (active)	-85.5% (active)	-61.3% (active)	–	-4.21% (active)	-38.7% (active)	-34% (active)	5.01% (active)	-59.7% (active)	0.26% (active)	0.831% (active)	–	-64.4% (active)	–
Cc1cc(-c2cc(O)ccc2Cl)cc2nnc(Nc3ccc(OCCN4CCCC4)cc3)nc12	-78.5% (active)	-57.1% (active)	-90.8% (active)	-64.4% (active)	-74.5% (active)	-80.5% (active)	-84.9% (active)	-63.9% (active)	-72.3% (active)	–	-81.1% (active)	-79.2% (active)	-82.1% (active)	-92.7% (active)	-83% (active)	-51.9% (active)	-42.9% (active)	-68.9% (active)	-87.3% (active)	–
C=CCn1c(=O)c2cnc(Nc3ccc(N4CCN(C)CC4)cc3)nc2n1-c1cccc(C(C)(C)O)n1	4.74% (active)	-12.4% (active)	3.88% (active)	26.9%	16.7%	28.4%	18.2%	5.87% (active)	64.4%	–	22.5%	–	13.8%	–	23.3%	8% (active)	3.84% (active)	-26% (active)	10.5%	42.6
Cc1ccc(C(=O)Nc2ccc(CN3CCN(C)CC3)c(C(F)(F)F)c2)cc1C#Cc1cnc2cccnn12	-83.1% (active)	-69.8% (active)	-99.1% (active)	-98.3% (active)	-98.5% (active)	-64.1% (active)	-98.8% (active)	-94% (active)	-97% (active)	–	-84.4% (active)	-92.8% (active)	-98.7% (active)	-100% (active)	-99.9% (active)	-29.5% (active)	-62.3% (active)	-96.8% (active)	-93.6% (active)	–
COC(=O)C1CCc2sc3ncnc(Nc4cn[nH]c4C(=O)Nc4ccc(CN5CCN(C)CC5)cc4)c3c21 (stereo not drawn)	7.28% (active)	-0.301% (active)	-22.4% (active)	21.6%	-24.2% (active)	9.88% (active)	-59.3% (active)	0.377% (active)	23.5%	-20.4% (active)	8.24% (active)	12.7%	5.51% (active)	4.58% (active)	–	1.79% (active)	-6.03% (active)	-25.6% (active)	-15.3% (active)	–
COc1cc(NCCCN)c2ncccc2c1	100%	75.6%	87.5%	87.5%	83.2%	82.2%	81.5%	61.8%	83.4%	–	105%	84.7%	84.8%	97.2%	97.2%	92.5%	91.5%	56.9%	63.4%	–
